Results filed as inconclusive are left out. Activity calls are given as the source filed them. Calls follow the shape of the dose curve; as a rule, active = well fitted curve in the direction sought with a large enough effect; inconclusive = small, poorly fitted or top-dose-only effect, or another doubt; inactive = no such curve, though single readings can be large; an effect the other way counts as inactive or inconclusive.
Legend:
[1] = qHTS of pediatric cancer cell lines to identify multiple opportunities for drug repurposing: Primary screen for NB-EBc1 cells (AID 1347095); also: potency is read from the fitted curve at half-maximal effect;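 as to activity change, negative = cytotoxic: plate controls were DMSO neutral control for no effect and bortezomib for full effect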
In short: (§1)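 500-1,000 cells/well; 5 h pre-incubation 37 °C/5% CO2; compound pinned; 48 h; CellTiter-Glo, 15 min RT; luminescence. MIPE 11-pt from 0.78 nM, NPC 8-pt from 0.59 nM final. Bortezomib 2.3 µM final as positive control.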

[2] = qHTS of pediatric cancer cell lines to identify multiple opportunities for drug repurposing: Primary screen for U-2 OS cells (AID 1347096); also: nearly all actives have a fitted effect of over 50% in size; also: potency is read from the fitted curve at half-maximal effect;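 as to activity change, negative = cytotoxic: plate controls were DMSO wells for no effect and bortezomib positive control wells for full effect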
In short: (§2)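 Viability after 48 h compound treatment at 37C, 500-1,000 cells/well, read as ATP luminescence with CellTiter-Glo. Primary screens used 11-point (MIPE, 0.78 nM-46 µM) or 8-point (NPC, 0.59 nM-46 µM) final concentrations; follow-up screens used 11-point dilutions.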

[3] = qHTS of pediatric cancer cell lines to identify multiple opportunities for drug repurposing: Primary screen for Saos-2 cells (AID 1347097); also: nearly all actives have a fitted effect of over 40% in size; also: potency is read from the fitted curve at half-maximal effect; as to activity change, negative = cytotoxic: % is scaled to controls: 0 for no effect and ±100 for the full control effect
In short: as §1

[4] = qHTS of pediatric cancer cell lines to identify multiple opportunities for drug repurposing: Primary screen for SK-N-SH cells (AID 1347098); also: nearly all actives have a fitted effect of over 65% in size; also: potency is read from the fitted curve at half-maximal effect;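 as to activity change, negative = cytotoxic: DMSO served as neutral control and bortezomib at 2.3 µM as positive control; % is scaled to controls: 0 for no effect and ±100 for the full control effect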
In short: (§3)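 Cells (500-1,000/well) rested 5 h, then received compounds for 48 h; metabolically active cells were measured by CellTiter-Glo luminescence. Final concentrations spanned up to 46 µM (MIPE, 11-point) or 0.59 nM-46 µM (NPC, 8-point) in primary screens, 11-point in follow-ups.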

[5] = qHTS of pediatric cancer cell lines to identify multiple opportunities for drug repurposing: Primary screen for NB1643 cells (AID 1347099);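 also: plate controls were DMSO neutral control for no effect and bortezomib positive control for full effect; nearly all actives have a fitted effect of over 50% in size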
In short: as §1

[6] = qHTS of pediatric cancer cell lines to identify multiple opportunities for drug repurposing: Primary screen for LAN-5 cells (AID 1347100); also: potency is read from the fitted curve at half-maximal effect;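 as to activity change, negative = cytotoxic: plate controls were DMSO neutral control for no effect and bortezomib positive control for full effect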
In short: as §2

[7] = qHTS of pediatric cancer cell lines to identify multiple opportunities for drug repurposing: Primary screen for BT-12 cells (AID 1347101); also: nearly all actives have a fitted effect of over 25% in size; also: potency is read from the fitted curve at half-maximal effect;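 as to activity change, negative = cytotoxic: plate controls were DMSO for no effect and bortezomib positive control for full effect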
In short: as §3

[8] = qHTS of pediatric cancer cell lines to identify multiple opportunities for drug repurposing: Primary screen for Rh18 cells (AID 1347102); also: nearly all actives have a fitted effect of over 65% in size; also: potency is read from the fitted curve at half-maximal effect; as to activity change, negative = cytotoxic: % is scaled to controls: 0 for no effect and ±100 for the full control effect
In short: as §2

[9] = qHTS of pediatric cancer cell lines to identify multiple opportunities for drug repurposing: Primary screen for OHS-50 cells (AID 1347103); also: nearly all actives have a fitted effect of over 40% in size; also: potency is read from the fitted curve at half-maximal effect;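 as to activity change, negative = cytotoxic: plate controls were DMSO neutral control for no effect and bortezomib positive control for full effect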
In short: as §3

[10] = qHTS of pediatric cancer cell lines to identify multiple opportunities for drug repurposing: Primary screen for RD cells (AID 1347104); also: nearly all actives have a fitted effect of over 55% in size; also: potency is read from the fitted curve at half-maximal effect;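 as to activity change, negative = cytotoxic: plate controls were DMSO for no effect and bortezomib for full effect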
In short: as §1

[11] = qHTS of pediatric cancer cell lines to identify multiple opportunities for drug repurposing: Primary screen for MG 63 (6-TG R) cells (AID 1347105); also: nearly all actives have a fitted effect of over 50% in size; also: potency is read from the fitted curve at half-maximal effect; as to activity change, negative = cytotoxic: % is scaled to controls: 0 for no effect and ±100 for the full control effect
In short: as §1

[12] = qHTS of pediatric cancer cell lines to identify multiple opportunities for drug repurposing: Primary screen for control Hh wild type fibroblast cells (AID 1347106);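 also: series mostly up to about 46 µM; % is scaled to controls: 0 for no effect and ±100 for the full control effect; a drop in luminescence marks cytotoxicity and a rise apparent proliferation; nearly all actives have a fitted effect of over 55% in size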
In short: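 Cells (500-1,000/well) in growth media were settled 5 h at 37 degrees C, then given compounds for 48 h. Viability was read as CellTiter-Glo luminescence. Primary runs used MIPE at 11 points (0.78 nM-46 µM) and NPC at 8 points (0.59 nM-46 µM); follow-ups used 11 points.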

[13] = qHTS of pediatric cancer cell lines to identify multiple opportunities for drug repurposing: Primary screen for Rh30 cells (AID 1347107); also: nearly all actives have a fitted effect of over 75% in size; also: potency is read from the fitted curve at half-maximal effect
In short: as §2

[14] = qHTS of pediatric cancer cell lines to identify multiple opportunities for drug repurposing: Primary screen for Rh41 cells (AID 1347108); also: nearly all actives have a fitted effect of over 70% in size; also: potency is read from the fitted curve at half-maximal effect;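 as to activity change, negative = cytotoxic: series mostly up to about 46 µM; luminescence drop marks cytotoxic hits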
In short: as §1

[15] = qHTS of pediatric cancer cell lines to identify multiple opportunities for drug repurposing: Confirmatory screen for NB1643 cells (AID 1347109); also: potency is read from the fitted curve at half-maximal effect; nearly all actives have a fitted effect of over 45% in size
In short: as §2

[16] = qHTS of pediatric cancer cell lines to identify multiple opportunities for drug repurposing: Confirmatory screen for A673 cells (AID 1347110); conditions: A673 Ewing sarcoma cell viability; also: potency is read from the fitted curve at half-maximal effect; nearly all actives have a fitted effect of over 65% in size
In short: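 qHTS titration format: primary MIPE 0.78 nM-46 µM (11 pts), NPC 0.59 nM-46 µM; confirmation 11 pts. 48 h, CTG luminescence.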

[17] = qHTS of pediatric cancer cell lines to identify multiple opportunities for drug repurposing: Confirmatory screen for SK-N-MC cells (AID 1347111); conditions: SK-N-MC cell viability;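 also: potency is read from the fitted curve at half-maximal effect; cells exposed to compound for 48 h before the readout; nearly all actives have a fitted effect of over 70% in size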
In short: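 SK-N-MC cells at 500-1,000 cells/well in growth media were pre-incubated 5 h, then exposed to compounds at 11-point dilutions for 48 h at 37 degrees C, 5% CO2. Viability was read as CellTiter-Glo luminescence.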

[18] = qHTS of pediatric cancer cell lines to identify multiple opportunities for drug repurposing: Confirmatory screen for DAOY cells (AID 1347114); also: nearly all actives have a fitted effect of over 65% in size
In short: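 Viability measured as metabolically active cells via CellTiter-Glo luminescence following 48 hours of compound exposure, 11-point dilutions in confirmatory testing. 500-1,000 cells/well plated 5 hours before dosing; controls were DMSO and 2.3 µM bortezomib.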

[19] = qHTS of pediatric cancer cell lines to identify multiple opportunities for drug repurposing: Confirmatory screen for BT-12 cells (AID 1347112); also: potency is read from the fitted curve at half-maximal effect; nearly all actives have a fitted effect of over 55% in size
In short: as §2

[20] = qHTS of pediatric cancer cell lines to identify multiple opportunities for drug repurposing: Confirmatory screen for LAN-5 cells (AID 1347113)
In short: as §2

CN(C)CCn1nnnc1SCC1=C(C(=O)O)N2C(=O)[C@@H](NC(=O)Cc3csc(N)n3)[C@H]2SC1
inactive: Potency [1] | Potency [2] | Potency [3] | Potency [4] | Potency [5] | Potency [6] | Potency [7] | Potency [8] | Potency [9] | Potency [10] | Potency [11] | Potency [12] | Potency [13] | Potency [14]

O=C(O)Cc1cccc(-c2cc(CCCCCCc3ccc(O[C@H]4O[C@H](CO)[C@@H](O)[C@H](O)[C@@H]4O)c(-c4cccc(CC(=O)O)c4)c3)ccc2O[C@H]2O[C@H](CO)[C@@H](O)[C@H](O)[C@@H]2O)c1
inactive: activity change, negative = cytotoxic [1] 9.49% [at 0.597 µM] | activity change, negative = cytotoxic [2] 2.96% [at 0.597 µM] | activity change, negative = cytotoxic [3] 9.71% [at 0.597 µM] | activity change, negative = cytotoxic [4] -3.64% [at 0.741 µM] | activity change, negative = cytotoxic [5] 1.92% [at 0.597 µM] | activity change, negative = cytotoxic [6] 9.16% [at 0.597 µM] | activity change, negative = cytotoxic [7] 15.7% [at 0.745 µM] | activity change, negative = cytotoxic [8] 18.6% [at 0.597 µM] | activity change, negative = cytotoxic [9] 10.4% [at 0.73 µM] | activity change, negative = cytotoxic [10] 16.2% [at 0.597 µM] | activity change, negative = cytotoxic [11] -10.3% [at 0.597 µM] | activity change, negative = cytotoxic [12] 2.02% [at 0.597 µM] | activity change, negative = cytotoxic [13] 18.7% [at 0.597 µM] | activity change, negative = cytotoxic [14] 21.7% [at 0.597 µM]

CCOc1ccc2nc(S(N)(=O)=O)sc2c1
inactive: Potency [1] | Potency [2] | Potency [4] | Potency [5] | Potency [6] | Potency [7] | Potency [8] | Potency [9] | Potency [10] | Potency [11] | Potency [12] | Potency [13] | Potency [14]

S=c1[nH]c2ccccc2s1
inactive: Potency [1] | Potency [2] | Potency [3] | Potency [4] | Potency [6] | Potency [7] | Potency [8] | Potency [9] | Potency [11] | Potency [12] | Potency [13] | Potency [14]

CCOC(=O)c1ccccc1O
active: Potency [15] 14.7 µM | Potency [16] 3.29 µM | Potency [17] 1.65 µM
inactive: Potency [1] | Potency [2] | Potency [3] | Potency [4] | Potency [5] | Potency [6] | Potency [7] | Potency [8] | Potency [9] | Potency [10] | Potency [11] | Potency [12] | Potency [13] | Potency [14] | Potency [18]

Cc1[nH]cnc1CN1CCc2c(c3ccccc3n2C)C1=O
inactive: Potency [1] | Potency [2] | Potency [3] | Potency [4] | Potency [5] | Potency [6] | Potency [7] | Potency [8] | Potency [10] | Potency [11] | Potency [12] | Potency [13] | Potency [14]

c1ccc2sc(SSc3nc4ccccc4s3)nc2c1
inactive: Potency [1] | Potency [2] | Potency [3] | Potency [4] | Potency [5] | Potency [6] | Potency [7] | Potency [8] | Potency [9] | Potency [10] | Potency [11] | Potency [13] | Potency [14]

CCCCCCOc1ccccc1C(N)=O
inactive: Potency [1] | Potency [2] | Potency [3] | Potency [4] | Potency [5] | Potency [6] | Potency [8] | Potency [10] | Potency [11] | Potency [12] | Potency [13] | Potency [14]

COC(=O)c1nc(Cl)c(Cl)nc1N
active: Potency [1] 1.33 µM | Potency [2] 13.3 µM | Potency [3] 2.37 µM | Potency [4] 3.44 µM | Potency [6] 3.35 µM | Potency [7] 2.19 µM | Potency [8] 23.7 µM | Potency [9] 872 nM | Potency [10] 5.96 µM | Potency [11] 8.41 µM | Potency [13] 21.1 µM | Potency [14] 3.76 µM | Potency [15] 3.69 µM | Potency [16] 0.293 µM | Potency [17] 1.17 µM | Potency [19] 2.08 µM | Potency [20] 3.29 µM | Potency [18] 1.65 µM
inactive: Potency [12]

Clc1ccccc1-c1nc(-c2ccncc2)no1
inactive: Potency [1] | Potency [2] | Potency [3] | Potency [5] | Potency [6] | Potency [8] | Potency [10] | Potency [11] | Potency [12] | Potency [13] | Potency [14]

CC(=O)SCC(CC(=O)c1ccc(C)cc1)C(=O)O (configuration not stated)
inactive: Potency [1] | Potency [2] | Potency [4] | Potency [5] | Potency [6] | Potency [7] | Potency [8] | Potency [9] | Potency [10] | Potency [11] | Potency [12] | Potency [13] | Potency [14]
